Measurements: the supplement of paper PMC9262897, “Low-cost anti-mycobacterial drug discovery using engineered E. coli” (Nature Communications, 2022)
Structures can show the parent of a compound that is named as a salt. ± gives the standard deviation of the averaged measurements.

Columns and labels:
Assay in all cases: growth (OD600 after 10 h); higher = more growth (less inhibition)
[1] = tested on: E. coli TESEC Alr+ wild-type control; details: compound 0.1 mM; raw OD600 reference: median of DMSO wells 0.241, cell-free background 0.041
Experimental: (§1)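 TESEC Mtb Alr E. coli, or the Alr+ wild-type control, in 384-well plates with Prestwick library compounds at 0.1 mM and 1% DMSO, across arabinose induction levels of 1E3 to 1E7 nM. Growth is read as OD600 after 10 h at 37 °C in triplicate biological replicates.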

[2] = tested on: E. coli TESEC Mtb Alr; details: compound 0.1 mM
Experimental: as §1

[3] = tested on: E. coli TESEC Mtb Asd; details: compound 0.1 mM
Experimental: (§2)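 TESEC E. coli strains in which the native enzyme is deleted and replaced by arabinose-inducible Mtb Asd, DapB, CysH or TrpD, each grown in its selective medium. Strains were screened against the Prestwick library at 0.1 mM and 1% DMSO in 384-well format at low and high arabinose induction. Growth is read as OD600 after 10 h in triplicate.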

[4] = tested on: E. coli TESEC Mtb DapB; details: compound 0.1 mM
Experimental: as §2

[5] = tested on: E. coli TESEC Alr+ wild-type control; details: compound 0.1 mM; raw OD600 reference: median of DMSO wells 0.49, cell-free background 0.052
Experimental: (§3)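 TESEC Mtb Alr E. coli (ΔaraC ΔtolC ΔentC Δalr ΔdadX, arabinose-inducible Mtb Alr) or the Alr+ wild-type control strain, grown in defined M9-fructose medium without D-alanine in 96-well plates with Prestwick library compounds at 0.1 mM and 1% DMSO. Low Alr induction is 0.1 µM arabinose and high induction is 10 mM arabinose.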

[6] = tested on: E. coli TESEC Mtb Alr; details: compound 0.1 mM; remark: listed apart in the source
Experimental: as §3

[7] = arabinose 1000 nM, raw OD600 reference: median of DMSO wells 0.294, cell-free background 0.041
[8] = arabinose 10000 nM, raw OD600 reference: median of DMSO wells 0.264, cell-free background 0.041
[9] = arabinose 100000 nM, raw OD600 reference: median of DMSO wells 0.201, cell-free background 0.041
[10] = arabinose 1000000 nM, raw OD600 reference: median of DMSO wells 0.193, cell-free background 0.041
[11] = arabinose 10000000 nM, raw OD600 reference: median of DMSO wells 0.146, cell-free background 0.041
[12] = arabinose induction (level): High, raw OD600 reference: median of DMSO wells 0.331, cell-free background 0.041
[13] = arabinose induction (level): Low, raw OD600 reference: median of DMSO wells 0.417, cell-free background 0.041
[14] = arabinose induction (level): High, raw OD600 reference: median of DMSO wells […], cell-free background 0.041
[15] = arabinose induction (level): Low, raw OD600 reference: median of DMSO wells 0.227, cell-free background 0.041
[16] = arabinose 100 nM, raw OD600 reference: median of DMSO wells 0.413, cell-free background 0.052
[17] = arabinose 10000000 nM, raw OD600 reference: median of DMSO wells […], cell-free background 0.052

Compound	growth [1]	growth [2, 7]	growth [2, 8]	growth [2, 9]	growth [2, 10]	growth [2, 11]	growth [3, 12]	growth [3, 13]	growth [4, 14]	growth [4, 15]	growth [5]	growth [6, 16]	growth [6, 17]
COc1ccc2c(c1)c(CC(=O)O)c(C)n2C(=O)c1ccc(Cl)cc1 [Indomethacin]	0.141 ± 0.0034	0.186 ± 0.008	0.2 ± 0.0069	0.124 ± 0.0036	0.0963 ± 0.0012	0.105 ± 0.0024	0.172 ± 0.017	0.196 ± 0.036	0.156 ± 0.0079	0.214 ± 0.073	0.392 ± 0.0071	0.366 ± 0.032	0.143 ± 0.0065
Cc1c(O)c(=O)n(-c2ccccc2)n1C [Antipyrine, 4-hydroxy]	0.2468 ± 0.00085	0.289 ± 0.012	0.252 ± 0.0096	0.211 ± 0.0099	0.182 ± 0.004	0.154 ± 0.0051	0.338 ± 0.034	0.375 ± 0.01	0.184 ± 0.01	0.206 ± 0.032	0.507 ± 0.069	0.405 ± 0.0081	0.37 ± 0.033
OC(CCCN1CCCCC1)(c1ccccc1)c1ccccc1 [Diphenidol hydrochloride]	0.227 ± 0.0039	0.278 ± 0.0057	0.257 ± 0.0075	0.2 ± 0.02	0.162 ± 0.0026	0.137 ± 0.0047	0.262 ± 0.012	0.488 ± 0.018	0.182 ± 0.018	0.221 ± 0.054	0.48 ± 0.034	0.407 ± 0.008	0.345 ± 0.0049
CCN(CC)CCc1nc(-c2ccccc2)no1 [Oxalamine citrate salt]	0.23 ± 0.012	0.273 ± 0.021	0.27 ± 0.0036	0.187 ± 0.0043	0.187 ± 0.0094	0.135 ± 0.0019	0.307 ± 0.045	0.332 ± 0.031	0.186 ± 0.0074	0.216 ± 0.013	0.537 ± 0.036	0.406 ± 0.011	0.343 ± 0.015
O=C1OC(CN2CCOCC2)CN1/N=C/c1ccc([N+](=O)[O-])o1 (configuration not stated) [Furaltadone hydrochloride]	0.04157 ± 0.00012	0.0421 ± 0.002	0.0409 ± 0.0001	0.04173 ± 5.8e-05	0.0404 ± 0.00046	0.0427 ± 0.0014	0.0534 ± 0.0031	0.0559 ± 0.0011	0.0577 ± 0.0081	0.0529 ± 0.00068	0.05647 ± 0.00045	0.0601 ± 0.0022	0.0562 ± 0.0033
CCCNC(=O)NS(=O)(=O)c1ccc(Cl)cc1 [Chlorpropamide]	0.255 ± 0.0063	0.301 ± 0.007	0.25 ± 0.0077	0.23 ± 0.048	0.184 ± 0.008	0.141 ± 0.0057	0.392 ± 0.035	0.409 ± 0.057	0.234 ± 0.032	0.231 ± 0.0079	0.525 ± 0.065	0.396 ± 0.02	0.3521 ± 0.0031
O=C1[C@H]2CCCC[C@H]2C(=O)N1CCCCN1CCN(c2nsc3ccccc23)CC1 [Perospirone]	0.131 ± 0.0041	0.225 ± 0.0052	0.257 ± 0.0052	0.146 ± 0.0072	0.103 ± 0.0012	0.1416 ± 0.00075	0.188 ± 0.026	0.369 ± 0.015	0.174 ± 0.013	0.241 ± 0.037	0.432 ± 0.016	0.419 ± 0.0096	0.29 ± 0.027
CCCN(CCC)C(=O)C(CCC(=O)O)NC(=O)c1ccccc1 (configuration not stated) [Proglumide]	0.255 ± 0.0056	0.282 ± 0.036	0.29 ± 0.017	0.22 ± 0.025	0.188 ± 0.0035	0.17 ± 0.0066	0.318 ± 0.075	0.368 ± 0.053	0.205 ± 0.018	0.246 ± 0.019	0.477 ± 0.079	0.415 ± 0.021	0.376 ± 0.033
CCN1CC(CCN2CCOCC2)C(c2ccccc2)(c2ccccc2)C1=O (configuration not stated) [Doxapram hydrochloride]	0.234 ± 0.0045	0.284 ± 0.0045	0.248 ± 0.004	0.199 ± 0.018	0.205 ± 0.016	0.1315 ± 0.0013	0.309 ± 0.091	0.426 ± 0.072	0.205 ± 0.018	0.243 ± 0.017	0.54 ± 0.012	0.394 ± 0.016	0.339 ± 0.014
CCN(CC)C(=S)SSC(=S)N(CC)CC [Disulfiram]	0.278 ± 0.0078	0.197 ± 0.027	0.115 ± 0.0063	0.161 ± 0.014	0.0709 ± 0.0023	0.06003 ± 0.00047	0.192 ± 0.028	0.33 ± 0.034	0.161 ± 0.013	0.211 ± 0.01	0.443 ± 0.066	0.23 ± 0.093	0.146 ± 0.008
CC(C)(C)NC(=O)[C@@H]1C[C@@H]2CCCC[C@@H]2CN1C[C@@H](O)[C@H](Cc1ccccc1)NC(=O)[C@H](CC(N)=O)NC(=O)c1ccc2ccccc2n1 [Saquinavir mesylate]	0.072 ± 0.012	0.0535 ± 0.0019	0.0491 ± 0.0035	0.0468 ± 0.0011	0.051 ± 0.0027	0.0524 ± 0.0032	0.0544 ± 0.0037	0.0524 ± 0.001	0.05287 ± 0.00045	0.0578 ± 0.0085	0.0807 ± 0.0042	0.273 ± 0.11	0.0539 ± 0.0034
CC(C)n1c(/C=C/C(O)CC(O)CC(=O)O)c(-c2ccc(F)cc2)c2ccccc21 (configuration not stated) [Fluvastatin sodium salt]	0.165 ± 0.0024	0.247 ± 0.017	0.192 ± 0.0063	0.187 ± 0.015	0.0938 ± 0.0088	0.157 ± 0.0043	0.216 ± 0.066	0.32 ± 0.052	0.17 ± 0.0096	0.199 ± 0.02	0.401 ± 0.012	0.394 ± 0.03	0.235 ± 0.0099
CCc1nn(CCCN2CCN(c3cccc(Cl)c3)CC2)c(=O)n1CCOc1ccccc1 [Nefazodone HCl]	0.0424 ± 0.00076	0.0444 ± 0.0031	0.04017 ± 0.00012	0.0431 ± 0.00062	0.0406 ± 0.00026	0.0473 ± 0.0025	0.0498 ± 0.0029	0.0479 ± 0.0011	0.05113 ± 0.00049	0.0483 ± 0.00036	0.0504 ± 0.00067	0.29 ± 0.2	0.0515 ± 0.001
NC1CCN(c2nc3c(cc2F)c(=O)c(C(=O)O)cn3-c2ccc(F)cc2F)C1 (configuration not stated) [Tosufloxacin hydrochloride]	0.0572 ± 0.0069	0.048 ± 0.0026	0.0491 ± 0.00026	0.0552 ± 0.0018	0.0452 ± 0.0008	0.0575 ± 0.0043	0.054 ± 0.01	0.0575 ± 0.0039	0.05407 ± 0.0005	0.0526 ± 0.0037	0.0604 ± 0.0041	0.05307 ± 0.00025	0.0578 ± 0.0027
